Measurements as given in PubChem BioAssay (EPA / NIEHS).
The source made the active and inactive calls. Rule for the calls: active = hit-call score of the fitted dose curve at least 0.9, where 1 is the maximum; inactive = score below 0.9.

How the values were obtained:
Details in all cases: mRNA level, 48 h; actives raise or lower the signal
[1] = read-out: Cytochrome P450 7A1 (Homo sapiens) (UniProt P22680); test: LTEA_HepaRG_CYP7A1: Life Technologies and Expression Analysis (LTEA) Assay for Cytochrome P450 7A1 (CYP7A1) using HepaRG (AID 2283496)
Outline: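 Gene expression endpoint in human HepaRG liver cells treated for 48 h with test chemicals (up to 100 uM, 0.5% DMSO). Values come from bidirectional concentration-response fitting versus DMSO.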

[2] = read-out: Glutathione S-Transferase (GSTA2), GSTA2 (gene 2939); test: LTEA_HepaRG_GSTA2: Life Technologies and Expression Analysis (LTEA) Assay for Glutathione S-Transferase (GSTA2) using HepaRG (AID 2283497)
Outline: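 Human HepaRG cells, plated 48 h, then exposed in serum-free induction medium for 48 h to eight half-log concentrations up to 100 uM in 0.5% DMSO, duplicate. GSTA2 mRNA by qRT-PCR, normalized to ACTB/GAPDH/POLR2A; bidirectional fit versus DMSO.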

[3] = read-out: Glutamate-cysteine ligase catalytic (GCLC), GCLC (gene 2729); test: LTEA_HepaRG_GCLC: Life Technologies and Expression Analysis (LTEA) Assay for Glutamate-cysteine ligase catalytic (GCLC) using HepaRG (AID 2283498)
Outline: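 Differentiated human HepaRG cells, plated 48 h then switched to serum-free induction medium, were exposed in duplicate for 48 h to 8 half-log concentrations topping at 100 uM in 0.5% DMSO. GCLC mRNA was quantified by qRT-PCR against ACTB, GAPDH and POLR2A.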

[4] = read-out: growth arrest and DNA damage 45 (GADD45G), GADD45G (gene 10912); test: LTEA_HepaRG_GADD45G: Life Technologies and Expression Analysis (LTEA) Assay for growth arrest and DNA damage 45 (GADD45G) using HepaRG (AID 2283499)
Outline: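 GADD45G transcript level by qRT-PCR (housekeeping-normalized: ACTB, GAPDH, POLR2A) after 48 h chemical treatment of a single HepaRG lot in serum-free induction medium; eight-point half-log series up to 100 uM in 0.5% DMSO, duplicates, up- or down-regulation scored.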

[5] = read-out: Glutamate-cysteine ligase regulatory (GCLM), GCLM (gene 2730); test: LTEA_HepaRG_GCLM: Life Technologies and Expression Analysis (LTEA) Assay for Glutamate-cysteine ligase regulatory (GCLM) using HepaRG (AID 2283500)
Outline: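 Differentiated human HepaRG cells exposed 48 h in serum-free induction medium to 8-point half-log concentrations (top 100 uM, 0.5% DMSO), in duplicate. GCLM mRNA quantified by qRT-PCR, normalized to ACTB, GAPDH, POLR2A; bidirectional fitting versus DMSO.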

[6] = read-out: Glutathione S-transferase M3 (GSTM3), GSTM3 (gene 2947); test: LTEA_HepaRG_GSTM3: Life Technologies and Expression Analysis (LTEA) Assay for Glutathione S-transferase M3 (GSTM3) using HepaRG (AID 2283501)
Outline: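 GSTM3 transcript levels came from Fluidigm TaqMan qRT-PCR normalized to three housekeeping genes, fitted in both directions against DMSO. HepaRG cultures received chemicals for 48 h in serum-free induction medium (0.5% DMSO), 8 half-log concentrations up to 100 uM, duplicate.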

[7] = read-out: Heat shock 70 kDa protein 1 (HSPA1A), gene 3303; test: LTEA_HepaRG_HSPA1A: Life Technologies and Expression Analysis (LTEA) Assay for Heat shock 70 kDa protein 1 (HSPA1A) using HepaRG (AID 2283502)
Outline: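 Differentiated human HepaRG cells in serum-free induction medium were exposed in duplicate for 48 h to eight concentrations (top 100 uM, half-log steps, 0.5% DMSO). HSPA1A mRNA was quantified by qRT-PCR, normalized to ACTB, GAPDH and POLR2A, and fitted bidirectionally against DMSO.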

[8] = read-out: Hypoxia-inducible factor 1-alpha (Homo sapiens) (UniProt Q16665); test: LTEA_HepaRG_HIF1A: Life Technologies and Expression Analysis (LTEA) Assay for Hypoxia-inducible factor 1 (HIF1A) Trancription factor using HepaRG (AID 2283503)
Outline: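 HepaRG, 48 h exposure, 8-pt half-log series from 100 uM, 0.5% DMSO vehicle, duplicates. Readout: HIF1A transcript by qRT-PCR (Fluidigm array), housekeeping-normalised. Bidirectional curve fit vs DMSO baseline.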

[9] = read-out: 3-Hydroxy-3-Methylglutaryl-CoA Synthase 2 (HMGCS2), HMGCS2 (gene 3158); test: LTEA_HepaRG_HMGCS2: Life Technologies and Expression Analysis (LTEA) Assay for 3-Hydroxy-3-Methylglutaryl-CoA Synthase 2 (HMGCS2) using HepaRG (AID 2283504)
Outline: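 Readout is HMGCS2 transcript by qRT-PCR, housekeeping-normalised (ACTB/GAPDH/POLR2A) and fitted bidirectionally against 0.5% DMSO. Differentiated HepaRG cells received chemicals 48 h, duplicate wells, eight half-log concentrations topping at 100 uM.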

[10] = read-out: HGF (gene 3082); test: LTEA_HepaRG_HGF: Life Technologies and Expression Analysis (LTEA) Assay for Hepatocyte Growth Facto (HGF) using HepaRG (AID 2283505)
Outline: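 HGF transcript was quantified by TaqMan qRT-PCR against three housekeeping genes after 48 h treatment of HepaRG cells. Exposure ran in duplicate over eight half-log steps topping at 100 uM in 0.5% DMSO vehicle.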

[11] = read-out: Insulin Like Growth Factor 1 (IGF1), IGF1 (gene 3479); test: LTEA_HepaRG_IGF1: Life Technologies and Expression Analysis (LTEA) Assay for Insulin Like Growth Factor 1 (IGF1) using HepaRG (AID 2283506)
Outline: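 Differentiated human HepaRG cells were dosed for 48 h in serum-free induction medium with 0.5% DMSO, eight half-log concentrations up to 100 uM, in duplicate. IGF1 mRNA was quantified by qRT-PCR normalized to ACTB, GAPDH, POLR2A; bidirectional fitting versus DMSO.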

[12] = read-out: Intercellular Adhesion Molecule 1 (ICAM1), ICAM1 (gene 3383); test: LTEA_HepaRG_ICAM1: Life Technologies and Expression Analysis (LTEA) Assay for Intercellular Adhesion Molecule 1 (ICAM1) using HepaRG (AID 2283507)
Outline: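 ICAM1 transcript levels measured by qRT-PCR, normalized to three housekeeping genes (ACTB, GAPDH, POLR2A), after 48 h chemical exposure of HepaRG cells. Duplicate eight-point half-log series from 100 uM in 0.5% DMSO; gain or loss fitted against vehicle.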

[13] = read-out: Insulin-like growth factor-binding protein 1 (IGFBP1), IGFBP1 (gene 3484); test: LTEA_HepaRG_IGFBP1: Life Technologies and Expression Analysis (LTEA) Assay for Insulin-like growth factor-binding protein 1 (IGFBP1) using HepaRG (AID 2283508)
Outline: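 Read-out is qRT-PCR transcript level normalized to three housekeeping genes, fitted in both directions against 0.5% DMSO. Differentiated HepaRG cells received eight half-log concentrations (top 100 uM) in duplicate for 48 h in serum-free induction medium.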

[14] = read-out: Interleukin 6 (IL6), IL6 (gene 3569); test: LTEA_HepaRG_IL6: Life Technologies and Expression Analysis (LTEA) Assay for Interleukin 6 (IL6) using HepaRG (AID 2283509)
Outline: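 Differentiated human HepaRG cells, plated 48 h then switched to serum-free induction medium, were exposed in duplicate for 48 h to eight half-log concentrations up to 100 uM in 0.5% DMSO. IL6 mRNA measured by qRT-PCR, normalized to ACTB/GAPDH/POLR2A.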

[15] = read-out: Interleukin 6 Receptor (IL6R), IL6R (gene 3570); test: LTEA_HepaRG_IL6R: Life Technologies and Expression Analysis (LTEA) Assay for Interleukin 6 Receptor (IL6R) using HepaRG (AID 2283510)
Outline: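 Differentiated human HepaRG cells, plated 48 h then switched to serum-free induction medium, were dosed in duplicate for 48 h at eight half-log concentrations up to 100 uM in 0.5% DMSO. IL6R mRNA quantified by qRT-PCR, normalized to ACTB/GAPDH/POLR2A; bidirectional fit versus DMSO.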

[16] = read-out: Potassium channel subfamily K member 1 (KCNK1), KCNK1 (gene 3775); test: LTEA_HepaRG_KCNK1: Life Technologies and Expression Analysis (LTEA) Assay for Potassium channel subfamily K member 1 (KCNK1) using HepaRG (AID 2283511)
Outline: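 Differentiated human HepaRG cells in serum-free induction medium were exposed in duplicate for 48 h to 8 half-log concentrations up to 100 uM in 0.5% DMSO. KCNK1 mRNA was measured by TaqMan qRT-PCR, normalized to ACTB, GAPDH and POLR2A, and fitted bidirectionally versus DMSO.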

[17] = read-out: Keratin 19 (KRT19), KRT19 (gene 3880); test: LTEA_HepaRG_KRT19: Life Technologies and Expression Analysis (LTEA) Assay for Keratin 19 (KRT19) using HepaRG (AID 2283512)
Outline: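 KRT19 transcript measured by TaqMan qRT-PCR, referenced to three housekeeping genes, after HepaRG cells received test chemicals for 48 h. Eight half-log concentrations, top 100 uM, 0.5% DMSO vehicle; increases and decreases both fitted.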

[18] = read-out: JUN Transcription Factor, JUN (gene 3725); test: LTEA_HepaRG_JUN: Life Technologies and Expression Analysis (LTEA) Assay for JUN Transcription Factor using HepaRG (AID 2283513)
Outline: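 Differentiated HepaRG cells were exposed to chemicals for 48 h in serum-free induction medium, 8 concentrations from 100 uM in half-log steps, 0.5% DMSO vehicle, in duplicate. JUN mRNA was quantified by TaqMan qRT-PCR, normalized to ACTB, GAPDH, POLR2A.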

[19] = read-out: Lipase C (LIPC), LIPC (gene 3990); test: LTEA_HepaRG_LIPC: Life Technologies and Expression Analysis (LTEA) Assay for Lipase C (LIPC) using HepaRG (AID 2283514)
Outline: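 Differentiated human HepaRG cells in serum-free induction medium were exposed in duplicate for 48 h to eight concentrations (top 100 uM, half-log steps, 0.5% DMSO). LIPC mRNA was quantified by TaqMan qRT-PCR, normalized to ACTB, GAPDH and POLR2A, with bidirectional fitting versus DMSO.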

[20] = read-out: Lipoprotein lipase (LPL), LPL (gene 4023); test: LTEA_HepaRG_LPL: Life Technologies and Expression Analysis (LTEA) Assay for Lipoprotein lipase (LPL) using HepaRG (AID 2283515)
Outline: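 Differentiated human HepaRG cells in serum-free induction medium were exposed in duplicate for 48 h to eight half-log concentrations (top 100 uM) in 0.5% DMSO. LPL mRNA was quantified by TaqMan qRT-PCR, normalized to ACTB, GAPDH and POLR2A.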

Measured: outcome

Sequence of Hypoxia-inducible factor 1-alpha (Homo sapiens) (Q16665 whole entry, looked up): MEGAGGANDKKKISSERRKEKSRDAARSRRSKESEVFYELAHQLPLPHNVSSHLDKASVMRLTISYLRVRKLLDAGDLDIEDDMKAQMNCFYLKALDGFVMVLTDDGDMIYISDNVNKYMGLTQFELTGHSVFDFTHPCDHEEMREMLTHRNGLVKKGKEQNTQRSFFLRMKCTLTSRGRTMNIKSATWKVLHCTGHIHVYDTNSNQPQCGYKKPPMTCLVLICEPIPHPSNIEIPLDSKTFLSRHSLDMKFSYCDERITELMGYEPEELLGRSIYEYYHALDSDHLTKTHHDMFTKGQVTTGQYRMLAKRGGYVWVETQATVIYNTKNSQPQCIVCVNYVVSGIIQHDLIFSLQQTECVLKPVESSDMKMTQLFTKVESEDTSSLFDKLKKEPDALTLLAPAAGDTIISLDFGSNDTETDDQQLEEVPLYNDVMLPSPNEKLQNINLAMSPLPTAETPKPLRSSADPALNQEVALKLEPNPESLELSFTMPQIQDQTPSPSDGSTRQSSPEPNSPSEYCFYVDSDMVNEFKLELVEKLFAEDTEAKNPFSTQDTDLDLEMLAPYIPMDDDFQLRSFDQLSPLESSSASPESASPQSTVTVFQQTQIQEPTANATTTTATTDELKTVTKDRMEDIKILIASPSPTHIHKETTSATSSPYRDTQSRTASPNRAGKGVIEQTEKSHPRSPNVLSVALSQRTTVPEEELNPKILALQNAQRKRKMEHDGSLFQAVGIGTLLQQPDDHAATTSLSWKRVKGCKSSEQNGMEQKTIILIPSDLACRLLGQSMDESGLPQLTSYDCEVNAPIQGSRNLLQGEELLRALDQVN

N#CCCCCC#N
inactive: all assays above
